# S2 tox = viability counter-screen for ATXN expression inhibitors; S2 cells (HEK-293 line with an ATXN2-luciferase reporter) viability, CellTiter-Fluor protease fluorescence, 24 h; Potency, µM (highest dose often 56.7 µM), usual class: cytotoxic; 0.49% of 400,000 active; further: potency means the concentration at half of the fitted maximal effect; nearly all actives have a fitted effect of over 40% in size
# ATXN2 expr inh = reduces ATXN2 reporter expression in HEK-293 cells; HEK-293 ATXN2-luciferase reporter, luminescence, 24 h; Potency, µM (series often up to 57 µM), for the others: at the top dose activity change, negative = inhibition, actives largely listed as inhibitors; 0.72% of 360,000 active; further: potency means the concentration at half of the fitted maximal effect; on the % scale 0 is the no-effect control and ±100 the full control effect; nearly all actives have a fitted effect of over 55% in size
#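 ATXN2-luciferase reporter cells (luciferase flanked by upstream and downstream ATXN2 gene portions) were treated 24 h at 37 °C with compounds at up to 57 uM. SteadyGlo luminescence gave expression; GF-AFC fluorescence gave viability.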
# HepG2 viability = HepG2 cytotoxicity, counter-screen for TGF-b inhibitors; HepG2 CAGA-GFP viability, ATP luminescence, 18 h; Potency, µM (series often up to 46.1 µM), for inactives: at the top dose activity change, negative = cytotoxicity, hits mostly cytotoxic; 0.76% of 410,000 active; AID 588856; further: potency means the concentration at half of the fitted maximal effect
#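 HepG2 CAGA-GFP cells (1000/well, DMEM with 1% FBS) received compound, then TGF-beta at 500 pg/mL final, and were incubated 18 hours at 37 degrees C. Viability was read by CellTiter-Glo luminescence. Media-only wells were set as complete cell-killing and DMSO as no toxicity.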
# DRD3 agonist = D3 dopamine receptor (human) agonism | D3R DiscoveRx beta-arrestin cells, luminescence, 90 min | max activation, % | 0.58% of 410,000 active; in the data active means max activation above about 30%; further: 0% is about no effect
# Target sequence (P35462 whole entry, looked up): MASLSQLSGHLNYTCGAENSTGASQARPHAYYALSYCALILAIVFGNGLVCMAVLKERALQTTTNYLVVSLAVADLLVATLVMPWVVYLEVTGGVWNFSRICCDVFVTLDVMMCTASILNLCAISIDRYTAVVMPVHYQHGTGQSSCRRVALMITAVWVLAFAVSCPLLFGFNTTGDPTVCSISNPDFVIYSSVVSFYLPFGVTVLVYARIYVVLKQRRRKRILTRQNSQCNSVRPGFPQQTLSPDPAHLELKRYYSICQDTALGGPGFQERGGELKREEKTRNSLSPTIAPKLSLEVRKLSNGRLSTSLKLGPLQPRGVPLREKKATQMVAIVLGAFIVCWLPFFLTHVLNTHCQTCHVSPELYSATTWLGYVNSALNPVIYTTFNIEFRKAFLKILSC
#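 Agonist-mode cell screen: cells plated at 1500/well and incubated overnight at 37 °C, then exposed to library compounds for 90 min at 37 °C. Detection reagent was added for 30–60 min at room temperature, and luminescence was read.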
# TGFb inhibitor = inhibitors of TGF-b signaling; HepG2 CAGA-GFP TGF-b/SMAD3 reporter, GFP fluorescence, 18 h; TGF-beta stimulated, 500 pg/mL final; Potency, µM (series often up to 46.1 µM), without a hit: top-dose activity, negative = inhibition, hits mostly inhibitors; 1.2% of 410,000 active; AID 588855; further: potency means the concentration at half of the fitted maximal effect; on the % scale 0 is the no-effect control and ±100 the full control effect; nearly all actives have a fitted effect of over 65% in size
#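 Inhibition of TGF-beta-driven CAGA-GFP reporter expression in HEPG2 cells is measured by cellular GFP fluorescence after 18 h stimulation with 500 pg/mL recombinant TGF-beta in 1% FBS medium at 37 degrees C.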
# DRD3 antagonist = blocks the human D3 dopamine receptor; max response, negative = inhibition, %; AID 652054; P35462; 2.5% of 360,000 active; D3R cells, DiscoveRx beta-arrestin luminescence, antagonist mode; hits give low values; in the data active means max response below about -50%; inconclusive means no clear call, values can overlap the other calls; further: on the % scale 0 is the no-effect control and ±100 the full control effect
#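 Cells plated overnight at 1500 cells/well, then exposed to library compounds with dopamine controls for 90 minutes at 37 degrees C. DiscoveRx reagent added for 30–60 minutes at room temperature; luminescence read, quantitative HTS format.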
# * hit, by the source's call; i = inactive; ? = inconclusive; . = not tested or not shown; ! = not active in a repeat. The list is not random: actives were taken first. Their share in the collection is about 4.8%. Unless noted, the call rests on the fitted dose curve; in most records, active means well fitted curve in the direction sought with a large enough effect; inconclusive means small, poorly fitted or top-dose-only effect, or another doubt; inactive means no such curve, though single readings can be large; an effect the other way counts as inactive or inconclusive.
SMILES,S2 tox,ATXN2 expr inh,HepG2 viability,DRD3 agonist,TGFb inhibitor,DRD3 antagonist
OC(CN1CCN(c2ccccc2)CC1)c1ccc2c(c1)CCN2 (configuration not stated),i,4%,4%,44*,-17%,-28
CCc1cccc(NC(=O)CCS(=O)(=O)c2ccc(C)cc2)c1,.,.,-19%,7,0%,.
COc1ccc(S(=O)(=O)NCC2CCCN(Cc3ccc(OC)cc3F)C2)cc1 (configuration not stated),i,-3%,-7%,-14,-14%,4
Cn1nc(C(=O)Nc2ccc(F)c(Cl)c2)c2c1-c1ccccc1S(=O)(=O)C2,i,6%,-6%,-5,10%,.
COc1cc(/C=C/c2nc3cc(Cl)ccc3c(=O)n2-c2ccc(C)cc2C)cc(OC)c1OC,.,.,-18%,0,?,.
C=C[C@H](CC(C)C)N(Cc1ccccc1)S(=O)(=O)N(Cc1ccccc1)[C@H](C=C)CC(C)C,.,.,10%,.,0%,.
c1ccc(-c2sc3ccccc3c2-c2ccc(OCCN3CCCC3)cc2)cc1,?,25µM*,11µM*,-19,?,?
COc1ccc(NC(=O)CSc2nc(-c3ccccc3)[nH]c2-c2ccccc2)cc1OC,?,?,-44%,-2,?,.
O=C(NC1CCCCCC1)c1c2c(nc3ccccc13)CCN(Cc1ccccc1)C2,?,4%,6%,9,8%,32
CC(=O)c1cccc(NC(=O)Nc2cccs2)c1,i,36%,-7%,-11,-6%,-51*
CC(=O)Nc1cc(C(=O)N2CCCC2)ccc1Sc1ccc(C)cc1,i,-14%,-14%,41*,-5%,34
COc1ccc(-c2csc(NC(=O)c3ccco3)n2)cc1,i,46%,-39%,-3,0%,12
Cc1ccc(NC(=O)/C=C/c2ccc([N+](=O)[O-])s2)cc1,i,-18%,-13%,-4,-30%,0
COc1cc(C(=O)NC(=S)Nc2ccc(Cc3ccncc3)cc2)cc(OC)c1OC,i,-21%,-25%,6,?,55
COc1nnc(-c2ccc(N3CCOCC3)c(NC(=O)c3ccccc3)c2)c2ccccc12,i,-17%,1%,2,?,-23
Cc1cc(NC(=O)COC(=O)COc2ccc(C(=O)c3ccccc3)cc2)no1,i,1%,-15%,9,-26%,18
CN(CCNC(=O)c1c[nH]c2c1ccc1ccccc12)CCNC(=O)c1c[nH]c2c1ccc1ccccc12,35µM*,?,-103%,-11,13µM*,-4
c1c2c(cc3sc(N4CCOCC4)nc13)OCCO2,i,6.3µM*,-58%,2,0%,13
COc1ccc(-n2sc3ccc(F)cc3c2=O)cc1,25µM*,?,-65%,-43,?,-55*
OC(CNc1ccnc2cc(Cl)ccc12)CNC1CCCCC1 (configuration not stated),.,32µM*,-93%,-13,?,?
CNC(=O)[C@H](CC1=CN=C2C=CCC=C12)NC(=O)[C@@H](CC(=O)NO)CC(C)C,.,0.017µM*,.,.,.,.
CC1=Nc2cc(C(=O)NCCc3ccccc3)ccc2Sc2c(C)ccc(C)c21,?,-18%,-19%,-8,6.3µM*,.
COc1ccc(-c2cnc3c(NC=O)cc(-c4ccccc4OC)cn23)cc1OC,i,18µM*,-28%,2,?,6
CCN(CC)C(=O)c1ccc2c(c1)N(Cc1c(F)cccc1Cl)C(=O)c1ccccc1S2,i,?,-5%,6,16µM*,.
COc1ccc(Cn2nnnc2C(c2ccccc2)N2CCN(C3CCCC3)CC2)cc1 (configuration not stated),i,2%,-12%,-10,1%,-27
SMILES,S2 tox,ATXN2 expr inh,HepG2 viability,DRD3 agonist,TGFb inhibitor,DRD3 antagonist
COc1ncnc2c1ncn2CCCN1CCN(Cc2cccc3ccccc23)CC1,i,-26%,-28%,-18,0%,?
CCCCNC(=O)[C@@H]1CC=C[C@@H]2CCN(Cc3ccc(OC)c(OC)c3)C(=O)[C@@H]21,.,.,-18%,.,-15%,.
COc1ccc(-c2ccc3c(c2)c(-c2cccs2)c(-c2cc(OC)cc(OC)c2)n3C)cc1,i,-2%,-13%,5,-3%,-27
CCOC(=O)c1cnc2ccc(OCC)cc2c1N1CCN(c2ccccc2F)CC1,?,0%,-27%,1,11µM*,.
Cc1ccccc1CS(=O)(=O)c1ncc(Cl)c(C(=O)Nc2nnc(C(C)C)s2)n1,.,.,-88%,-14,?,.
CCc1ccc(NC(=O)CN(c2ccc(Cl)cc2)S(=O)(=O)c2ccsc2C(=O)OC)cc1,i,7%,-32%,-10,7.1µM*,.
O=[N+]([O-])c1cccc(-c2noc3c2-c2nc(Cc4cccc5ccccc45)sc2CC3)c1,i,17%,21%,-5,1%,24
OCCCn1c(C2CCCN2c2nc(-c3ccc(F)cc3)cs2)nc2cc(Cl)c(Cl)cc21 (configuration not stated),?,-6%,-10%,-44,-13%,-56*
Cc1cccc2sc(N(CCCN(C)C)C(=O)c3ccc(Cl)s3)nc12,?,22µM*!,-17%,-4,?,7
CCN(CC)CCCNC(=O)CSc1c2c(nc3cc(Cl)ccc13)CCCC2,.,?,22µM*,-9,11µM*,-9
C=CCc1ccc(OCCCCN2CCC(C)CC2)c(OC)c1,?,0%,-19%,-19,-10%,-59*
CC(C)c1ccc2oc(-c3cccc(NC(=O)c4ccc5c(c4)OCCO5)c3)nc2c1,i,-19%,-4%,6,-7%,.
CCN(CC)c1ccc2cc(NC(=O)CCC(=O)O)c(=O)oc2c1,.,7.9µM*,-27%,10,12%,11
COc1ccc(NC(=O)CC2NCCNC2=O)c(OC)c1 (configuration not stated),i,-5%,-13%,3,-7%,.
CCN(CC)S(=O)(=O)c1ccc(NCc2ccccc2)nc1,i,-7%,-12%,33*,13%,14
